TDP1 block: blocks human tyrosyl-DNA phosphodiesterase 1; Potency, µM (series often up to 130 µM), hits mostly inhibitors; Q9NUW8; AID 485290; actives 0.28% (n = 350,000); recombinant TDP1, AlphaScreen DNA substrate cleavage; also: nearly all actives have a fitted effect of over 40% in size
Target sequence (Q9NUW8 whole entry, looked up): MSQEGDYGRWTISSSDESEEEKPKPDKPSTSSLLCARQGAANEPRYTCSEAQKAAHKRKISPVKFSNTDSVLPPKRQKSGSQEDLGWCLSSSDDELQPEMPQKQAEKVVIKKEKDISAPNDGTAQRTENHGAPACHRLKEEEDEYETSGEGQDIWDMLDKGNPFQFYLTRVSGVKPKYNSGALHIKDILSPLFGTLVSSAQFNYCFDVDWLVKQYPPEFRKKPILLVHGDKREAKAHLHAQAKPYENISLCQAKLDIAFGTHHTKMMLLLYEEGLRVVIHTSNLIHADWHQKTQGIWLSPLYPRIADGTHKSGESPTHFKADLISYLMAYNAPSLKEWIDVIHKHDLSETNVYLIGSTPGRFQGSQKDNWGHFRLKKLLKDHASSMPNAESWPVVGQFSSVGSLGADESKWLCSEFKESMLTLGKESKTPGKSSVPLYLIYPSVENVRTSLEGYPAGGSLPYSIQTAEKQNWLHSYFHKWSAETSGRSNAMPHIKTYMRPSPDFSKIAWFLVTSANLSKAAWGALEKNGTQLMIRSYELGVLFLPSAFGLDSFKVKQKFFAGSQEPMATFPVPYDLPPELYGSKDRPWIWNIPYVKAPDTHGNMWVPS
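Here, a 5' biotin and 3' phosphotyrosine-FITC DNA oligonucleotide reports Tdp1 activity: intact substrate bridges AlphaScreen beads, while cleavage leaves a 3' phosphate and drops signal. All incubations at room temperature.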
IL-1B inflam inh: inhibitors of inflammasome signaling (IL-1 beta secretion). THP-1 LPS/ATP IL-1B secretion, AlphaLISA, 16 h; hits give low values. AID 743279. actives 4.7% (n = 360,000). activity change, % at 57.5 µM; in the data active = activity change below about -50%; inconclusive = mostly about -30% to -49%
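Secreted IL-1B measured by AlphaLISA bead assay after 16 h compound exposure of THP-1 cells; compounds (final up to 57.5 uM) added 1 h before LPS (250 ng/mL) and ATP (1.25 mM) stimulation; lower signal means less secretion.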
CtBP-E1A blk: blocks the CtBP interaction with E1A. AlphaScreen GST-E1A/His-CtBP binding, 1536-well; hits give low values. activity change, % (concentration not given with the values). actives 0.49% (n = 340,000). AID 651724; in the data active = activity change below about -65%; inconclusive = mostly about -30% to -63%
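Homogeneous bead-based format: GST-tagged E1A captured on glutathione donor beads, His-tagged CtBP on nickel acceptor beads; compounds precede bead addition by 2 h at 37 °C.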
TDP1 cell CPT: growth inhibition of DT40 Tdp1-/-;hTDP1 cells with camptothecin (screen for TDP1 inhibitors). chicken DT40 Tdp1-/-;hTDP1 cells + 20 nM CPT, ATP luminescence, 48 h. Potency, µM (doses to about 46.2 µM), actives largely listed as inhibitors. actives 12% (n = 420,000). AID 686979; also: nearly all actives have a fitted effect of over 55% in size
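Cell growth measured by CellTiter-Glo luminescence after a minimum 48 h, 37 C compound exposure with 20 nM CPT in Tdp1-knockout DT40 cells stably expressing hTDP1, seeded 400/well; qHTS titration format.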
Six1-Eya2 inh: inhibitors of human Six1/Eya2 interaction; AID 651725; AlphaScreen GST-Six1/His-Eya2 binding, biochemical; hits give low values; activity change, % (concentration not given with the values); actives 0.56% (n = 360,000); Q15475+O00167; in the data active = activity change below about -65%; inconclusive = mostly about -30% to -63%
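AlphaScreen with GST-Six1 and His-Eya2 (5X mix: 250 nM and 500 nM), glutathione donor and nickel acceptor beads; buffer 50 mM Tris pH 8.0, 300 mM NaCl, 1 mM TCEP; 1 h at 37 C in the dark.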
DT40 TDP1 no CPT: qHTS for Inhibitors of human tyrosyl-DNA phosphodiesterase 1 (TDP1): qHTS in cells in absence of CPT; DT40 Tdp1-/- hTDP1 cells, no CPT, ATP luminescence, 48 h; actives 15% (n = 420,000); Potency, µM (highest dose often 46.2 µM), hits mostly inhibitors; also: nearly all actives have a fitted effect of over 55% in size
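Readout: luminescence from CellTiter-Glo after 30 min in the dark at RT. Cells: DT40 Tdp1-/- with stable hTDP1, 400/well. Exposure: compounds alone, ≥48 hr, 37 °C.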
A number is an active result. This is a sample that favours compounds with a hit; in the whole collection about 18% have one here. Unless noted, calls follow the shape of the dose curve; as a rule, active = well fitted curve in the direction sought with a large enough effect; inconclusive = small, poorly fitted or top-dose-only effect, or another doubt; inactive = no such curve, though single readings can be large; an effect the other way counts as inactive or inconclusive.

Screening COc1ccc(NC(=O)CSc2nc(N)c3cc4c(nc3n2)CCCC4)cc1 returned TDP1 block inactive, IL-1B inflam inh inactive, CtBP-E1A blk inconclusive, TDP1 cell CPT inconclusive, Six1-Eya2 inh inconclusive and DT40 TDP1 no CPT 15µM.
Screening CCOC(=O)c1c(NC(NC(C)=O)C(Cl)(Cl)Cl)sc2c1CCCC2 (stereo not given) returned TDP1 block inactive, IL-1B inflam inh inactive, CtBP-E1A blk inactive, TDP1 cell CPT 16µM, Six1-Eya2 inh inactive and DT40 TDP1 no CPT inconclusive.
For CCCN(CCC)C(=O)CN1C(=O)CSc2ccc(S(=O)(=O)N3CCC(C)CC3)cc21 the results were TDP1 block inactive, TDP1 cell CPT inconclusive and DT40 TDP1 no CPT inconclusive.
CCN1C(=O)[C@@H]2[C@@H](c3ccc(-c4cc(C(C)=O)cs4)cc3)N3CCC[C@@]3(C(=O)OC)[C@@H]2C1=O was read as IL-1B inflam inh inactive, CtBP-E1A blk inactive, TDP1 cell CPT inconclusive, Six1-Eya2 inh inactive and DT40 TDP1 no CPT inconclusive.
CCNc1c([N+](=O)[O-])c(=O)n(CC)c2ccccc12 was read as IL-1B inflam inh inactive, CtBP-E1A blk inactive, TDP1 cell CPT inactive, Six1-Eya2 inh inconclusive and DT40 TDP1 no CPT inactive.
Screening Cc1oc(C)c(C(N)=O)c1C(N)=O returned TDP1 block inactive, IL-1B inflam inh inactive, CtBP-E1A blk inactive, TDP1 cell CPT inactive, Six1-Eya2 inh inactive and DT40 TDP1 no CPT inactive.
COCCNC(=S)N(CCc1c(C)[nH]c2ccccc12)Cc1cccnc1 was read as IL-1B inflam inh inactive, CtBP-E1A blk inactive, TDP1 cell CPT inactive, Six1-Eya2 inh inactive and DT40 TDP1 no CPT inconclusive.
Screening CCCOP(=O)(c1ccc(N(C)C)cc1)C(Nc1ccccc1)c1ccc(N(C)C)cc1 (stereo not given) returned TDP1 block inactive, IL-1B inflam inh inactive, CtBP-E1A blk inactive, TDP1 cell CPT 8.2µM, Six1-Eya2 inh inactive and DT40 TDP1 no CPT 2.3µM.
`O=C(c1ccc(OC(F)(F)F)cc1)c1ncc[nH]1` gave IL-1B inflam inh inactive, TDP1 cell CPT inactive, Six1-Eya2 inh inactive and DT40 TDP1 no CPT inactive.
CN1CCN(c2nc(-c3ccccc3)ncc2S(C)(=O)=O)CC1 was read as IL-1B inflam inh inactive, CtBP-E1A blk inactive, TDP1 cell CPT inactive, Six1-Eya2 inh inactive and DT40 TDP1 no CPT inactive.
`N/C(=N\OS(=O)(=O)c1ccc(Cl)cc1)c1ccccn1` gave TDP1 block inactive, IL-1B inflam inh inactive, CtBP-E1A blk inactive, TDP1 cell CPT inconclusive, Six1-Eya2 inh inconclusive and DT40 TDP1 no CPT 16µM.
For CCS(=O)(=O)Nc1ccc(C2=NN(C(=O)c3ccco3)C(c3ccc(C)cc3)C2)cc1 (stereo not given) the results were TDP1 block inactive, IL-1B inflam inh inactive, CtBP-E1A blk inactive, TDP1 cell CPT inconclusive, Six1-Eya2 inh inactive and DT40 TDP1 no CPT 20µM.
Screening Cc1nn(-c2ccc(N3CCCCC3)nn2)c(C)c1CCC(=O)NCc1ccc(Cl)cc1 returned TDP1 block inactive, TDP1 cell CPT inconclusive and DT40 TDP1 no CPT 26µM.
Screening Cc1cccc(NC(=O)c2ccc(N(C)C3CCCCC3)c([N+](=O)[O-])c2)n1 returned TDP1 block inactive, IL-1B inflam inh inconclusive, CtBP-E1A blk inconclusive, TDP1 cell CPT 21µM, Six1-Eya2 inh inconclusive and DT40 TDP1 no CPT 16µM.
For Cc1ccc(N(C)C(=O)CC(C)S(=O)(=O)c2ccc3c(c2)NC(=O)CO3)cc1 (stereo not given) the results were TDP1 block inactive, IL-1B inflam inh inactive, CtBP-E1A blk inactive, TDP1 cell CPT inactive, Six1-Eya2 inh inactive and DT40 TDP1 no CPT inconclusive.
CCOc1ccc(-n2nnnc2SCC(=O)NNC(=O)c2ccco2)cc1 was read as IL-1B inflam inh inactive, CtBP-E1A blk inactive, TDP1 cell CPT 16.4µM, Six1-Eya2 inh inactive and DT40 TDP1 no CPT inconclusive.
For CN1CCN(CCCNC(=O)CN2C(=O)COc3ccccc32)CC1 the results were IL-1B inflam inh inactive, CtBP-E1A blk inactive, TDP1 cell CPT inactive, Six1-Eya2 inh inactive and DT40 TDP1 no CPT inactive.
CCN(C(=O)COC(=O)c1oc2ccc(OC)cc2c1C)C1CCS(=O)(=O)C1 (stereo not given) was read as TDP1 block inactive, IL-1B inflam inh inactive, CtBP-E1A blk inactive, TDP1 cell CPT inactive, Six1-Eya2 inh inactive and DT40 TDP1 no CPT inactive.
For CCCCNC(=S)NNC(=O)CCn1nc(C)c(Br)c1C the results were TDP1 block inactive, IL-1B inflam inh inactive, CtBP-E1A blk inactive, TDP1 cell CPT 6.3µM, Six1-Eya2 inh inactive and DT40 TDP1 no CPT 5.6µM.
Cc1ccc(C(C)C)c(OCC(=O)Nc2ccc3c(c2)nc(CCN2CCCCC2)n3C)c1 was read as TDP1 block inactive, IL-1B inflam inh -80, CtBP-E1A blk inactive, TDP1 cell CPT inconclusive, Six1-Eya2 inh inactive and DT40 TDP1 no CPT inconclusive.
Cc1cc2oc(=O)cc(CN(C)Cc3cccc(F)c3)c2cc1Cl was read as IL-1B inflam inh inactive, CtBP-E1A blk inactive, TDP1 cell CPT inactive, Six1-Eya2 inh inactive and DT40 TDP1 no CPT inactive.
For Cc1cccc(/C=N/NC(=O)c2cc(Br)ccc2OCc2ccccc2)n1 the results were IL-1B inflam inh inactive, CtBP-E1A blk inactive, TDP1 cell CPT inconclusive, Six1-Eya2 inh inactive and DT40 TDP1 no CPT 23µM.
Screening O=C1c2cccc3cccc(c23)C(=O)N1/N=C/c1ccc(O)cc1O returned TDP1 block inactive, IL-1B inflam inh inactive, CtBP-E1A blk inactive, TDP1 cell CPT inactive, Six1-Eya2 inh inactive and DT40 TDP1 no CPT inactive.
`O=C(Nc1ccccn1)C1CCCN(c2ncnc3c2nc2n3CCCCC2)C1` (stereo not given) gave TDP1 block inactive, IL-1B inflam inh inactive, CtBP-E1A blk inactive, TDP1 cell CPT inconclusive, Six1-Eya2 inh inactive and DT40 TDP1 no CPT 15µM.
For Cc1cnc(NC(=O)c2cccs2)s1 the results were IL-1B inflam inh -99, CtBP-E1A blk inactive, TDP1 cell CPT inactive, Six1-Eya2 inh inactive and DT40 TDP1 no CPT inactive.
`CC(O)CCC(=O)NCCNC(=O)CCC(C)O` (stereo not given) gave TDP1 block inactive, IL-1B inflam inh inactive, CtBP-E1A blk inactive, TDP1 cell CPT 26µM, Six1-Eya2 inh inactive and DT40 TDP1 no CPT inconclusive.
`COc1ccc(OC)c(C(C(=O)NCc2ccco2)N(C(=O)Cn2nnc3ccccc32)C2CC2)c1` (stereo not given) gave TDP1 block inactive, IL-1B inflam inh inactive, CtBP-E1A blk inactive, TDP1 cell CPT 13µM, Six1-Eya2 inh inactive and DT40 TDP1 no CPT 16µM.
For Cc1cccn2c(=O)c3cc(C(=O)NC4CCCCC4)c(=N)n(CCN4CCOCC4)c3nc12 the results were TDP1 block inactive, IL-1B inflam inh inactive, CtBP-E1A blk inactive, TDP1 cell CPT inconclusive, Six1-Eya2 inh inactive and DT40 TDP1 no CPT inconclusive.
CC(=O)Nc1ccc(OCC(O)Cn2nc(C)c(C)c2C)cc1 (stereo not given) was read as IL-1B inflam inh inactive, CtBP-E1A blk inactive, TDP1 cell CPT inactive, Six1-Eya2 inh inactive and DT40 TDP1 no CPT inactive.

Compound activity deposited in PubChem BioAssay by National Center for Advancing Translational Sciences (NCATS).
